Where “and” joins values, the source holds several entries; their conditions need not be identical. Equal values may be shown once. Records with an inconclusive call do not appear. Calls of active or inactive are those of the source. Unless noted, calls come from the whole dose curve; as a rule, active = well fitted curve in the direction sought with a large enough effect; inconclusive = small, poorly fitted or top-dose-only effect, or another doubt; inactive = no such curve, though single readings can be large; an effect the other way counts as inactive or inconclusive.
Experiments:
[1] = Primary qHTS for inhibitors of La Crosse Virus (LACV) - induced cell death in SH-SY5Y cells (AID 1508616);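 note: top concentration of the series differs between compounds; 0% = infected DMSO wells and 100% = uninfected DMSO wells; higher means more rescue of cells from virus-induced death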
Outline: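 SH-SY5Y cells (6000/well) plated 24 h, then given compounds by pin transfer and LACV at 0.01 MOI for 6 days at 37C. Viability measured by ATPLite luminescence, normalized to infected DMSO and uninfected DMSO.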

[2] = biological target: Calcium and integrin-binding protein 1 (Homo sapiens) (UniProt Q99828); test: Validation qHTS for Identification of Calcium Integrin Binding protein 1 (CIB1) Competitor (AID 1508618); note: % is set by controls: 0 for no effect and ±100 for the full control effect
Calcium and integrin-binding protein 1 (Homo sapiens), sequence (Q99828 whole entry, looked up): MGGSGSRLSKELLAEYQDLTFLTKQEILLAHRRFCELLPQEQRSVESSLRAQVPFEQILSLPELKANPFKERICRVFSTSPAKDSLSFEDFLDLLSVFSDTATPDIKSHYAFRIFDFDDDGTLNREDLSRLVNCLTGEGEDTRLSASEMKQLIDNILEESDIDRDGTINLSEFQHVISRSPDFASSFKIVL
Outline: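 Displacement of FITC-alphaIIb peptide (100 nM) from CIB1-GST (1 uM) is monitored by polarization in quantitative HTS format; buffer carries 5 mM CaCl2 and 125 mM NaCl at pH 7.4, incubations are at room temperature.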

[3] = biological target: Calcium and integrin-binding protein 1 (Homo sapiens) (UniProt Q99828); test: Primary qHTS for Identification of Calcium Integrin Binding Protein 1 (CIB1) Competitor (AID 1508620);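 note: GST tagged CIB1 binding a fluorescein labelled alphaIIb integrin peptide tracer; top concentration of the series differs between compounds; % is set by controls: 0 for no effect and ±100 for the full control effect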
Outline: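 CIB1-GST (1 uM final) and compound incubated 15 min at room temperature before adding FITC-alphaIIb peptide tracer (100 nM final). Competition for binding read by fluorescence polarization (ex 480, em 540) after another 15 min at room temperature.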

[4] = Primary qHTS for small molecule stabilizers of the endoplasmic reticulum resident proteome: Secreted ER Calcium Modulated Protein (SERCaMP) assay (AID 1508630); note: potency is the fitted concentration of half-maximal effect
Outline: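 GLuc-SERCaMP-expressing SH-SY5Y cells, pretreated 16 h with compound, are challenged with thapsigargin to empty ER calcium stores; after 4 h, coelenterazine is added directly to the medium and luminescence is imaged.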

[5] = A High-Content qHTS Against Drug Library for the Identification of Small Molecules that Inhibit DYT1 Early Onset Primary Dystonia-Associated Cell Pathology (AID 1645839; calls by dose curve; note: series mostly up to about 46 µM)
Outline: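 In this high-content image screen, delE TorsinA mislocalization in inducible Flp-In 293 cells is scored as %pathology, with cell count serving as the counterscreen. Compound exposure lasts 48 h under tetracycline induction in reduced-serum medium.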

[6] = biological target: Cytochrome P450 2D6 (Homo sapiens) (UniProt P10635); test: Cytochrome P450 family 2 subfamily D member 6 (CYP2D6) small molecule antagonists: luciferase biochemical (cell-free) qHTS assay (AID 1645840; active = well fitted curve in the direction sought with a large enough effect in the repeat runs; an effect the other way counts as inactive or inconclusive; note: nearly all actives have a fitted effect of over 55% in size; note: potency is the fitted concentration of half-maximal effect)
Cytochrome P450 2D6 (Homo sapiens), sequence (P10635 whole entry, looked up): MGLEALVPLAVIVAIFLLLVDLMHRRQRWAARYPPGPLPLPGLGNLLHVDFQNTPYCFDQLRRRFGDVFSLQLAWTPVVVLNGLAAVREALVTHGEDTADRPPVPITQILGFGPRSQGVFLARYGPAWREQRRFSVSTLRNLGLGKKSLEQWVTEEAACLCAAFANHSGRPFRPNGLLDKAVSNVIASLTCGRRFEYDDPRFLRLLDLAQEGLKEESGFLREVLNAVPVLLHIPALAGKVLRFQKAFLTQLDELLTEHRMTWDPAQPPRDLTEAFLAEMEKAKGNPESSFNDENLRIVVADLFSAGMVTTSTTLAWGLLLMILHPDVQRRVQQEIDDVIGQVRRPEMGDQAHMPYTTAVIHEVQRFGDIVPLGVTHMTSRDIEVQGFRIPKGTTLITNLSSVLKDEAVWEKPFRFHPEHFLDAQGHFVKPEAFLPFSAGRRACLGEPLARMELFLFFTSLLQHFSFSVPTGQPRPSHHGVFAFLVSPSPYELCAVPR
Outline: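 P450-Glo luminescent screen: recombinant CYP2D6 enzyme–proluciferin substrate mix preincubated with compound 10 min at room temperature, then NADPH regeneration added for 1 h at room temperature. Detection reagent added for 20 min; luciferin light read as relative luminescence units.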

[7] = biological target: Papain (Carica papaya) (UniProt P00784); test: Primary qHTS assay for inhibitors of the protease papain (AID 1645873);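 note: papain turnover of Z-FR-AMC read as the AMC fluorescence gain over 10 min; series mostly up to about 50 µM; % is set by controls: 0 for no effect and ±100 for the full control effect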
Papain (Carica papaya), sequence (P00784 whole entry, looked up, the tested form may be a part): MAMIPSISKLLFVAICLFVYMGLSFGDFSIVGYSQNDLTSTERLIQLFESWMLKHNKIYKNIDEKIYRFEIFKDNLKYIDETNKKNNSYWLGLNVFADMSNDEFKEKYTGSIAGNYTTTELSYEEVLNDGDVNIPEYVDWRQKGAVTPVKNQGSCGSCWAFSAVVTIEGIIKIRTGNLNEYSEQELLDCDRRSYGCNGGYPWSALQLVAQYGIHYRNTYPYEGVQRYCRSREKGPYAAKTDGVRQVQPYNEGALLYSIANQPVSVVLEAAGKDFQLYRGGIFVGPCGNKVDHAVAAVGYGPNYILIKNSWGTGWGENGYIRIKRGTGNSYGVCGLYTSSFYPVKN

[8] = Primary qHTS for inhibitors of nuclear receptor binding SET domain protein 2 (NSD2) in an isogenic RCH-ACV NSD2 p.E1099K mutant (9B) (AID 1645876); note: nearly all actives have a fitted effect of over 70% in size; note: potency is the fitted concentration of half-maximal effect
[9] = Counterscreen qHTS for small molecule stabilizers of the endoplasmic reticulum resident proteome: GLuc-NoTag assay (AID 1508627); note: potency is the fitted concentration of half-maximal effect
Outline: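 Luminescence of Gaussia luciferase secreted into the medium (coelenterazine, 0.07x final, unlysed cells) was the read-out. Human SH-SY5Y neuroblastoma cells constitutively secreting untagged GLuc received compound for 19 h, then 100 nM thapsigargin for 4 h.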

[10] = Confirmatory qHTS for small molecule stabilizers of the endoplasmic reticulum resident proteome: Secreted ER Calcium Modulated Protein (SERCaMP) assay (AID 1508628); note: nearly all actives have a fitted effect of over 40% in size; note: potency is the fitted concentration of half-maximal effect
Outline: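 SH-SY5Y cells stably expressing GLuc-SERCaMP, treated 16 h with compound (primary 1.53, 7.67, 38.3 uM; confirmation 11 concentrations, up to 76.6 uM), then 100 nM thapsigargin for 4 h. Secreted Gaussia luciferase in medium read by coelenterazine luminescence.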

[11] = Cell Viability qHTS for small molecule stabilizers of the endoplasmic reticulum resident proteome (AID 1508629); conditions: cell viability counter-screen, 100 nM thapsigargin for final 4 h;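 note: human SH-SY5Y neuroblastoma cells carrying the GLuc-SERCaMP reporter; compound exposure about 46 h in total before the viability read; % is set by controls: 0 for no effect and ±100 for the full control effect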
[12] = biological target: Cytochrome P450 2C9 (Homo sapiens) (UniProt P11712); test: Cytochrome P450 family 2 subfamily C member 9 (CYP2C9) small molecule antagonists: luciferase biochemical (cell-free) qHTS assay (AID 1645842; active = well fitted curve in the direction sought with a large enough effect in the repeat runs; an effect the other way counts as inactive or inconclusive; note: series mostly up to about 57 µM; % is set by controls: 0 for no effect and ±100 for the full control effect; nearly all actives have a fitted effect of over 55% in size)
Cytochrome P450 2C9 (Homo sapiens), sequence (P11712 whole entry, looked up): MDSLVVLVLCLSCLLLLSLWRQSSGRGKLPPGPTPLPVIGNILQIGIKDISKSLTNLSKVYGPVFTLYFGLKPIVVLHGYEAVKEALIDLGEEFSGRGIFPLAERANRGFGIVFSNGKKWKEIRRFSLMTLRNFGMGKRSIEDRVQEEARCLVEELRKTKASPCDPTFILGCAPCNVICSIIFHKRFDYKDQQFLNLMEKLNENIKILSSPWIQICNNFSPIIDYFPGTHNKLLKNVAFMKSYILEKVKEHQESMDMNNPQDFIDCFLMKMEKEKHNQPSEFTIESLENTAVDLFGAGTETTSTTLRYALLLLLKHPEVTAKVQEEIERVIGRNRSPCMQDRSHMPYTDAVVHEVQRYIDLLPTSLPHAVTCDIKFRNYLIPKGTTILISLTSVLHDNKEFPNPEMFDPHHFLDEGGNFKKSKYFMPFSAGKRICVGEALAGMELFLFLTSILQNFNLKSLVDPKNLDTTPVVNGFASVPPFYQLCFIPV
Outline: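 Luminescence, after 20 min with luciferin detection reagent, reflected CYP2C9 turnover during a 1 h NADPH-driven reaction at 37C. Enzyme-substrate mix contained 0.4% bovine serum albumin and was preincubated with compound 10 min at room temperature.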

[13] = Primary qHTS for inhibitors of nuclear receptor binding SET domain protein 2 (NSD2) in an RCH-ACV wild type WT cells (2C) (AID 1645877); note: nearly all actives have a fitted effect of over 70% in size; note: potency is the fitted concentration of half-maximal effect
[14] = biological target: Rap guanine nucleotide exchange factor 3 (Homo sapiens) (UniProt O95398); test: Confirmatory qHTS for antagonist of cAMP-regulated guanine nucleotide exchange factor 3 (EPAC1) (AID 1645880);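 note: plate controls were DMSO only for no effect and full effect of the ATA control for full effect; nearly all actives have a fitted effect of over 55% in size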
Rap guanine nucleotide exchange factor 3 (Homo sapiens), sequence (O95398 whole entry, looked up): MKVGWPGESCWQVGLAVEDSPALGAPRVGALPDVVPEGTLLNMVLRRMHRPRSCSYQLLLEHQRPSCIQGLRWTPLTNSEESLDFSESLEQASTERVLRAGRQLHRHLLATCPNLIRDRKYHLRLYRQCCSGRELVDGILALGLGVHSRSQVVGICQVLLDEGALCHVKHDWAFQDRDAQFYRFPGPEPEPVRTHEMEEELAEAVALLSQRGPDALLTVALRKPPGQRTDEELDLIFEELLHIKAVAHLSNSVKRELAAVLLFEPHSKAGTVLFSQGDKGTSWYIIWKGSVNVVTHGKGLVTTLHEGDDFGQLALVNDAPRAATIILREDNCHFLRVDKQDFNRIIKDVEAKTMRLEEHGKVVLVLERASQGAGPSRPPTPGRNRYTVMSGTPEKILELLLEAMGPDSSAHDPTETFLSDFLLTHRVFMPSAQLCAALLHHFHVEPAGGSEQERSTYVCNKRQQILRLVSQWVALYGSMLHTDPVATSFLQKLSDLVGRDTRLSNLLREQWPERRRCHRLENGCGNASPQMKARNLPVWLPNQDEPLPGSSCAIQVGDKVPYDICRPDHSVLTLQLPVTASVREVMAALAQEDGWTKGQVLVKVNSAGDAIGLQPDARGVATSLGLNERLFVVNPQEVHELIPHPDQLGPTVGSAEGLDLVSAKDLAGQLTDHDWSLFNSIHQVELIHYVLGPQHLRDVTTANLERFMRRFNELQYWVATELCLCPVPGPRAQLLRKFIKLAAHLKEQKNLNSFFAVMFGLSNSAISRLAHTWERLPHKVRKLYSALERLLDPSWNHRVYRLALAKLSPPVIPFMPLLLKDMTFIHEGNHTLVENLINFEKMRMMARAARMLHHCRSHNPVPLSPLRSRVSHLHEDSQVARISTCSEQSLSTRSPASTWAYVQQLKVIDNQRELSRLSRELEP
Outline: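 Nucleotide exchange uses 100 nM EPAC1, 250 nM RAP1B-BODIPY-GDP and 50 uM GDP, with compounds in a concentration-titration series. After 5 min at room temperature, fluorescence (480 nm ex/540 nm em) is read every 5 min for 30 min. Data are normalized to control ATA and DMSO.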

[15] = biological target: Rap guanine nucleotide exchange factor 3 (Homo sapiens) (UniProt O95398); test: Confirmatory qHTS for agonist of cAMP-regulated guanine nucleotide exchange factor 3 (EPAC1) (AID 1645881);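 note: EPAC1 catalysed release of BODIPY-GDP from Rap1B seen as fluorescence loss; 100% = effect of cAMP agonist control; nearly all actives have a fitted effect of over 75% in size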
[16] = biological target: Rap guanine nucleotide exchange factor 4 (Homo sapiens) (UniProt Q8WZA2); test: Confirmatory qHTS for agonist of cAMP-regulated guanine nucleotide exchange factor 4 (EPAC2) (AID 1645884);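 note: nucleotide exchange releases bodipy-GDP from Rap1 and this lowers its fluorescence; % is set by controls: 0 for no effect and ±100 for the full control effect; nearly all actives have a fitted effect of over 65% in size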
Rap guanine nucleotide exchange factor 4 (Homo sapiens), sequence (Q8WZA2 whole entry, looked up): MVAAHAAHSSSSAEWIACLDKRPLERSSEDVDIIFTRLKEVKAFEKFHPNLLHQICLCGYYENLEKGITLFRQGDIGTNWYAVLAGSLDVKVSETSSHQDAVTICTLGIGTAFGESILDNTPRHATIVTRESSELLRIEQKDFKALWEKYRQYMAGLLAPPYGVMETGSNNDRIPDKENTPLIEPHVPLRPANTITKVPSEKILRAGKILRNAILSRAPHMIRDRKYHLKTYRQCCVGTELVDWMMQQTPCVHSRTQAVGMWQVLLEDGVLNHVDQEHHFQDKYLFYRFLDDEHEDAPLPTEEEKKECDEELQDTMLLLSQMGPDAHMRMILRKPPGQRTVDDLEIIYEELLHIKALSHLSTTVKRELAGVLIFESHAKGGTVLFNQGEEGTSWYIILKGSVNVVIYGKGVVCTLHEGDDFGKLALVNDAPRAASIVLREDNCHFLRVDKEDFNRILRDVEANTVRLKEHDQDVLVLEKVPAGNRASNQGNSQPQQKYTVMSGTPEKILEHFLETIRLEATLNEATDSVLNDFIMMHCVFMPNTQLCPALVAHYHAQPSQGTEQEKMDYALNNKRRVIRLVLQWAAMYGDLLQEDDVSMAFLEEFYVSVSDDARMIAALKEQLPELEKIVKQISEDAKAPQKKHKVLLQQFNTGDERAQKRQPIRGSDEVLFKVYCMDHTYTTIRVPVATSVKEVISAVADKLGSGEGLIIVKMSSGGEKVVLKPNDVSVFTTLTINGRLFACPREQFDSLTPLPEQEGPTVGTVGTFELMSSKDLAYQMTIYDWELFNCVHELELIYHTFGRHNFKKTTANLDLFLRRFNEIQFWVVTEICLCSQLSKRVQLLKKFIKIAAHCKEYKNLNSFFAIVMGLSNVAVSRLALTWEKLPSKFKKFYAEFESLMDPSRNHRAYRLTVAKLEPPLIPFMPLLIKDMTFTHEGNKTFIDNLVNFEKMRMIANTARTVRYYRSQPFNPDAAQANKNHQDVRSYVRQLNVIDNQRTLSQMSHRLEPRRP

[17] = biological target: Calcium and integrin-binding protein 1 (Homo sapiens) (UniProt Q99828); test: Confirmatory qHTS for Identification of Calcium Integrin Binding Protein 1 (CIB1) Competitor (AID 1508617); note: potency is the fitted concentration of half-maximal effect; nearly all actives have a fitted effect of over 65% in size
Outline: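 Confirmatory qHTS measures displacement of a FITC-alphaIIb peptide (100 nM) from CIB1-GST (1 uM) by fluorescence polarization. Calcium-containing HEPES buffer, pH 7.4; two 15 min room-temperature incubations.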

[18] = biological target: N-terminal Xaa-Pro-Lys N-methyltransferase 1 (Homo sapiens) (UniProt Q9BV86); test: Confirmatory qHTS for Inhibitors of N-terminal methyltransferase 1 (NTMT1): MTaseGlo Assay (AID 1645874); note: potency is the fitted concentration of half-maximal effect; nearly all actives have a fitted effect of over 65% in size
N-terminal Xaa-Pro-Lys N-methyltransferase 1 (Homo sapiens), sequence (Q9BV86 whole entry, looked up): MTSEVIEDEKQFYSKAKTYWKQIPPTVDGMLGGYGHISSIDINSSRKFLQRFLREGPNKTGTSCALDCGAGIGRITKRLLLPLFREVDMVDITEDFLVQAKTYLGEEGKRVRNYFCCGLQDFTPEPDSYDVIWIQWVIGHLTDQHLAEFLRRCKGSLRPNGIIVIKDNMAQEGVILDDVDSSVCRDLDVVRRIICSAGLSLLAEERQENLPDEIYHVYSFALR
Outline: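 Preincubation of NTMT1 (125 nM) plus SAM (100 uM) with test compounds lasted 15 min; methylation of 1 uM SPKRIA then proceeded 30 min in the dark at room temperature. Luciferase signal reported SAH produced.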

NNCCc1ccccc1
active: Potency [6] 5.49 µM
inactive: outcome [1] | Potency [2] | outcome [3] | Potency [4] | Potency [5] | Potency [7] | Potency [8]

Nc1nc2c(ncn2COCCO)c(=O)[nH]1
inactive: outcome [1] | Potency [2] | outcome [3] | Potency [9] | Potency [10] | max response [11] 1.71% | Potency [4] | Potency [5] | Potency [6] | Potency [12] | Potency [7] | Potency [8] | Potency [13]

CCOC(=O)C1=C[C@]2(CC)CCCN3CCc4c(n1c1ccccc41)[C@@H]32
inactive: outcome [1] | Potency [2] | outcome [3] | Potency [4] | Potency [5]
active: Potency [6] 4.9 µM

Nc1nc2ccc(OC(F)(F)F)cc2s1
inactive: outcome [1] | Potency [2] | outcome [3] | Potency [4] | Potency [5] | Potency [14] | outcome [15] | outcome [16]
active: Potency [8] 23.5 µM | Potency [13] 20.9 µM

CCOC(=O)N1CCC(=C2c3ccc(Cl)cc3CCc3cccnc32)CC1
active: Potency [9] 35.5 µM
inactive: outcome [1] | Potency [2] | outcome [3] | Potency [4] | Potency [7] | Potency [14] | outcome [15]

Cc1cn[nH]c1
inactive: outcome [1] | Potency [2] | outcome [3] | Potency [4] | Potency [5] | Potency [7] | Potency [8] | Potency [13]

COc1ccc2nc(S(=O)Cc3ncc(C)c(OC)c3C)[nH]c2c1 (configuration not stated)
inactive: outcome [1] | outcome [3] | Potency [9] | max response [11] -2.62% | Potency [4] | Potency [5] | Potency [6] | Potency [8]
active: Potency [17] 39.8 µM

C1COC(NC(C2CC2)C2CC2)=N1
inactive: outcome [1] | Potency [2] | outcome [3] | Potency [4] | Potency [5] | Potency [12] | Potency [7] | Potency [8]

CCC(C)N(C)C(=O)c1cc2ccccc2c(-c2ccccc2Cl)n1 (configuration not stated)
inactive: outcome [1] | Potency [2] | outcome [3] | Potency [4] | Potency [7]

CC(=O)Oc1ccccc1C(=O)O
inactive: outcome [1] | Potency [2] | outcome [3] | Potency [4] | Potency [5] | Potency [12] | Potency [7] | Potency [8]
active: Potency [6] 15.5 µM

N[C@@H]1CONC1=O
inactive: outcome [1] | Potency [2] | outcome [3] | Potency [4] | Potency [5] | Potency [6] | Potency [12] | Potency [7] | Potency [8] | Potency [13]

OC(CCN1CCCCC1)(c1ccccc1)C1CC2C=CC1C2 (configuration not stated)
active: Potency [10] 15.8 µM and 22.4 µM | Potency [4] 10 µM | Potency [6] 1.23 µM
inactive: outcome [1] | Potency [2] | outcome [3] | Potency [9] | max response [11] 24.4% | Potency [5] | Potency [12] | Potency [7] | Potency [8] | Potency [13]

NCCCC(N)(C(=O)O)C(F)F (configuration not stated)
inactive: outcome [1] | Potency [2] | outcome [3] | Potency [4] | Potency [5] | Potency [7] | Potency [8] | Potency [13]

OC(CN1CCC(Cc2ccc(F)cc2)CC1)c1ccc(Cl)cc1 (configuration not stated)
inactive: outcome [1] | Potency [2] | outcome [3] | max response [11] -25.9% | Potency [4] | Potency [5] | Potency [12] | Potency [7] | Potency [8] | Potency [13]
active: Potency [9] 17.8 µM | Potency [6] 15.5 nM and 53.5 nM

O=C1CCC(N2C(=O)c3ccccc3C2=O)C(=O)N1 (configuration not stated)
active: Potency [6] 15.5 µM
inactive: outcome [1] | Potency [2] | outcome [3] | Potency [4] | Potency [5] | Potency [12] | Potency [7] | Potency [8] | Potency [13]

Oc1ccc(C2CNCCc3c2cc(O)c(O)c3Cl)cc1 (configuration not stated)
inactive: outcome [1] | Potency [2] | outcome [3] | Potency [9] | max response [11] -10.9% | Potency [4] | Potency [5] | Potency [12] | Potency [7] | Potency [8] | Potency [13]

c1ccc([C@H]2CN3CCSC3=N2)cc1
inactive: outcome [1] | Potency [2] | outcome [3] | Potency [4] | Potency [5] | Potency [12] | Potency [7] | Potency [8] | Potency [13]
active: Potency [6] 30.9 µM

CNC(=O)c1ccc(C)c(-n2c(C)cc(OCc3ccc(F)cc3F)c(Br)c2=O)c1
inactive: outcome [3]

Nc1ncnc2nc(-c3ccc(N4CCOCC4)nc3)cc(-c3cccc(Br)c3)c12
active: Potency [18] 0.515 µM
inactive: outcome [1] | outcome [3]

Reference: PubChem BioAssay (NCATS)
